# Source: PubChem BioAssay AID1839 (Johns Hopkins Ion Channel Center, 2009)
# Among all 2,400 compounds or so, about 220 (9.2%) were called active.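 How the source made its calls: active means signal change above the mean of dofetilide-free buffer controls plus 3 SD, so a positive margin; inactive means the rest.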 For the sample, actives were picked, then their nearest neighbours and some compounds at random.
# Test: nonspecific flux effects in parental CHO-K1, confirmation, counter-screen for hERG block protection project, cell-based, CHO-K1 parental line, FluxOR thallium flux (AID 1839);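 further: compounds applied alone with no dofetilide to cells lacking hERG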
# Conditions: CHO-K1 parental cells, FluxOR thallium flux fluorescence; at 10 µM
row,Compound,"signal change vs control minus 3*SD hit threshold (margin above threshold, higher = more increase)"
1,O=C(CCc1nc(-c2ccccc2)no1)N1CCCC1,-26.5% (inactive)
2,Cc1nnc(SCc2cc(=O)oc3cc(O)ccc23)n1Cc1ccccc1,-27.2% (inactive)
3,CC1(C)CC(NC(=O)c2ccc(Cl)cc2Cl)CC(C)(C)N1,-35.9% (inactive)
4,Cc1ccc2nc(NC(=S)NC(=O)c3ccco3)sc2c1,13.7% (active)
5,COc1cc(Cl)c(C)cc1NC(=O)CSc1sc2c(O)cc(=O)[nH]c2c1C#N,-30.6% (inactive)
6,S=c1nc(C2CC2)[nH]c2ccccc12,-0.5% (inactive)
7,Cc1ccc(/C=N/NC(=O)c2cc(C)oc2C)o1,-22.9% (inactive)
8,O=[N+]([O-])c1cccc(/C=C/c2nc(C=Nc3ccccc3)c(O)o2)c1,-34.1% (inactive)
9,COc1ccc(-n2c(SCc3ccccn3)nc3c(c2=O)SCC3)cc1OC,-16.3% (inactive)
10,COc1cc(OC)cc(-c2nc3ccccc3c(=O)n2OC(=O)c2ccc(Br)cc2)c1,-34.9% (inactive)
11,Cc1ccc(NC(=S)N2CCN(c3ccccc3F)CC2)c(C)c1,-24.2% (inactive)
12,CCOC(=O)c1sc2nc(C)nc(SCC(=O)N(C)C3CCS(=O)(=O)C3)c2c1C (configuration not stated),-20.4% (inactive)
13,NC(=O)[C@@H]1CCCN1Cc1nc(Cc2ccccc2Cl)no1,-33.1% (inactive)
14,O=C(O)CSc1nc2ccccc2nc1Cc1ccccc1F,-22.7% (inactive)
15,Cc1ccccc1NC(=O)C(=O)NNC(=O)COc1ccc2ccccc2c1,-2.5% (inactive)
16,CC(C)CC(=O)Nc1nc(=S)ss1,-30.3% (inactive)
17,O=C(NC(=S)N1CCCc2ccccc21)c1ccc(Br)cc1,-8.9% (inactive)
18,CCC(=O)Nc1ccc(N2CCOCC2)c(S(=O)(=O)Nc2ccc(OC)cc2)c1,-21.7% (inactive)
19,Cc1cc(Br)c(NC(=O)COC(=O)C2CC2C)c(Br)c1 (configuration not stated),-27.2% (inactive)
20,CCn1ncc(Cl)c1C(=O)NC(=S)Nc1ccccc1Br,-0.1% (inactive)
21,COCCn1nnnc1C(c1ccc(C(F)(F)F)cc1)N1CCOCC1 (configuration not stated),-34% (inactive)

row,Compound,"signal change vs control minus 3*SD hit threshold (margin above threshold, higher = more increase)"
1,CCC1(C)Cc2c(sc3[nH]c(=S)n(Cc4ccccc4)c(=O)c23)CO1 (configuration not stated),10.6% (active)
2,CCN(CC)CCCN1C(=O)c2oc3ccccc3c(=O)c2C1c1cccs1 (configuration not stated),-15.9% (inactive)
3,CCC1=NN(C(=O)c2ccc(Cl)cc2)C(O)(c2ccccc2)C1 (configuration not stated),-32.2% (inactive)
4,COc1ccc(N(C(=O)c2ccco2)S(=O)(=O)c2cccs2)cc1,-26.1% (inactive)
5,CCCOC(=S)NC(=O)c1sc2ccccc2c1Cl,-4% (inactive)
6,COc1ccccc1-n1c(CCC(=O)O)ccc1-c1ccccc1,-17.9% (inactive)
7,COc1ccc(-n2nc(C)cc2Nc2ccccc2C(=O)O)cc1,0.3% (active)
8,COc1ccc(CCNC(=O)c2cc3ccccc3oc2=O)cc1,-38.8% (inactive)
9,CC1=[N+]([O-])C(C)(C)C(c2ccc(Br)cc2)=[N+]1[O-],-17% (inactive)
10,O=C(COC(=O)c1cnccn1)c1ccc(Cl)cc1,-30.4% (inactive)
11,C=CCn1c2ccccc2c(=O)c2cc(C#Cc3ccsc3)ccc21,-24.5% (inactive)
12,CCOC(=O)c1c(NS(C)(=O)=O)sc2c1CCC(C)C2 (configuration not stated),-5.6% (inactive)
13,CCN(CC)c1ccc(NC(=S)NC(=O)c2ccco2)cc1,-1.8% (inactive)
14,CCOC(=O)c1sc(NN=C(C(=O)OC)C(=O)OC)c(C(=O)OCC)c1C,-7.4% (inactive)
15,O=C(CCN1C(=O)/C(=C\C=C\c2ccccc2)SC1=S)Nc1cccc(C(=O)O)c1,-27.2% (inactive)
16,COc1cccc(C=NCC(C)N=Cc2cccc(OC)c2O)c1O (configuration not stated),-13.1% (inactive)
17,CC1CCCCC1NC(=S)NC(=O)c1cccs1 (configuration not stated),3.7% (active)
18,Cc1[nH]n(-c2ccc(F)cc2)c(=O)c1/C=N/c1sc2c(c1C#N)CCCC2,-1.9% (inactive)
19,Fc1cccc2sc(Nc3nnc(-c4ccccc4)o3)nc12,39.2% (active)
20,S=C(Nc1ccc(Cl)cc1)c1nc2ccccc2s1,10.2% (active)
21,COc1ccc(Cc2c(O)nc(SCC(C)C)[nH]c2=O)cc1,-32.4% (inactive)

row,Compound,"signal change vs control minus 3*SD hit threshold (margin above threshold, higher = more increase)"
1,COC(=O)c1sc(NC(=S)NC(=O)c2ccc(C)cc2)nc1C,-19.1% (inactive)
2,CC(=O)Nc1ccc(S(=O)(=O)NC2(C(F)(F)F)C(=O)Nc3c2c(=O)[nH]c(=O)n3C)cc1 (configuration not stated),-24.3% (inactive)
3,O=C(NC(=S)N1CCCc2ccccc21)c1ccccc1,-30.8% (inactive)
4,O=C(NC(=S)Nc1nc2ccc(F)cc2s1)c1ccco1,47% (active)
5,Cc1cccc(-n2cc(-c3ccccc3)[nH]c2=S)c1,-28% (inactive)
6,COc1ccccc1C(=O)NNC(=O)C(=O)Nc1cccc(Cl)c1C,55.6% (active)
7,Cc1sc2nc(CN3CCOCC3)[nH]c(=S)c2c1C,21.4% (active)
8,Cc1[nH]c(=S)sc1Cc1ccc(Cl)c(Cl)c1,-29.6% (inactive)
9,COc1ccc(OC(=O)Cc2cccc3ccccc23)cc1,-30.2% (inactive)
10,C[n+]1ccccc1/C=C/c1c(F)cccc1F,-21.1% (inactive)
11,CCCN(CCC)C(=S)NC(=O)c1ccc(-c2ccccc2)cc1,18.5% (active)
12,CN(NC1OC(=O)c2ccccc21)c1ccccc1[N+](=O)[O-] (configuration not stated),-30.9% (inactive)
13,COc1ccc(C(=O)NC(=S)N2CCC(C)CC2)cc1Br,-12.4% (inactive)
14,COc1ccc(C(CC(=O)O)NC(=O)C(c2ccccc2)c2ccccc2)cc1 (configuration not stated),-32.8% (inactive)
15,O=C(Nc1nc(=S)ss1)c1ccc(Cl)cc1Cl,56.5% (active)
16,Cc1ccc(Nc2cc(C)nn2-c2nc(C)cc(=O)[nH]2)cc1,15.1% (active)
17,O=S(=O)(Nc1nc(-c2sccc2Cl)cs1)c1cc(Cl)ccc1Cl,15.7% (active)
18,CC(Oc1ccc(Cl)cc1Cl)C(=O)NC(=S)N1CCc2ccccc21 (configuration not stated),-7.9% (inactive)
19,CC(=O)c1c(NC(=O)c2ccccc2)[nH]c(-c2ccccc2)nc1=S,-26.3% (inactive)
20,O=C(COc1coc(CN2CCc3ccccc3C2)cc1=O)Nc1cccc(Cl)c1,-31.3% (inactive)
21,CC(C)CCn1c(=S)[nH]c2ncccc2c1=O,-18.3% (inactive)

row,Compound,"signal change vs control minus 3*SD hit threshold (margin above threshold, higher = more increase)"
1,CC(=O)Oc1c(-c2ccco2)oc2ccccc2c1=O,-12.5% (inactive)
2,O=C(NC(=S)Nc1cccnc1)c1cc2ccccc2o1,-7.1% (inactive)
3,Cc1cc2c(cc(C(=O)OC(C(=O)NCc3ccco3)C(C)C)n2C)o1 (configuration not stated),-12.7% (inactive)
4,CC(C)(C)C(=O)NC(=S)N1CCOCC1,-15.9% (inactive)
5,CCOC(=O)C1CCCN(C(=O)CN2C(=O)c3ccccc3C2=O)C1 (configuration not stated),-35.1% (inactive)
6,COc1cccc(NC(=O)c2nn(-c3ccc(OC)cc3OC)c(=O)c3ccccc23)c1,-26.1% (inactive)
7,O=C(COc1ccc2ccccc2c1)NNC(=O)C(=O)Nc1ccccc1,15.8% (active)
8,Cc1c(C(=O)N/N=C/c2ccccn2)nnn1-c1nonc1N,-22.2% (inactive)
9,COC(=O)C1CCCN1C(=O)COc1ccc(Cl)cc1Br (configuration not stated),-25.2% (inactive)
10,Cc1ccc(C(=O)NC(=S)N(C)C2CCCCC2)cc1,-21.2% (inactive)
11,O=C(N/N=C/c1ccc(OC(F)F)cc1)C1=COCCO1,-28.8% (inactive)
12,O=c1c2ccccc2[nH]c(=S)n1C1CCCCC1,-31.6% (inactive)
13,Cc1csc(NC(=S)NC(=O)c2ccccc2)n1,-14.7% (inactive)
14,CC(=O)CSc1ncnc2sc3c(c12)CCC(C)C3 (configuration not stated),49% (active)
15,CSc1cccc(NC(=O)CN2C(=O)c3ccccc3S2(=O)=O)c1,-50.6% (inactive)
16,Cc1c(N2C(=O)/C(=C\c3ccccc3O)SC2=S)c(=O)n(-c2ccccc2)n1C,7.5% (active)
17,CC(C)(C)NC(=O)C(=O)NNC(=O)c1ccccc1,-23.3% (inactive)
18,S=c1[nH]c2cc(-c3ccccc3)ccc2o1,38.6% (active)
19,Cc1cc(-c2cccnc2)c(C#N)c(SCc2cccc(F)c2)n1,-37.3% (inactive)
